# In the supplement of paper PMC12636033:
# ± gives the standard deviation of the averaged measurements. In all, about 33,000 sequences were measured (“E-score (rank enrichment, -0.5 to 0.5)”: median about -0.0068, highest 2% from about 0.24 on). This is one part of a sample in which the highest values are shown more often than they occur.
# Test system: muMax20 (Max(13-93) K31hArg/K57hArg, M65Nle)
# Test: PBM 8-mer E-score (E-score (rank enrichment, -0.5 to 0.5)); higher = stronger preferential binding
# Description: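 Protein binding microarray (universal PBM chip covering all 10-mers in fixed probe flanks) with chemically synthesized human Max(13-93) bHLH-LZ analogs (not full-length Max) bearing noncanonical residues (hArg, Tha, Aib, Nle at 65) and aromatic Cys staples. Read-out per 8-mer (and its reverse complement): E-score (rank-based enrichment, -0.5 to 0.5) and Z-score of median probe intensity.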
row,Sequence,PBM 8-mer E-score
1,CTTACTAC,0.197 ± 0.1
2,AAAAACTA,0.095 ± 0.061
3,CCCGCACG,-0.0959 ± 0.058
4,CGGTCTCA,-0.242 ± 0.2
5,ATGTTACA,0.239 ± 0.025
6,AGAATACC,0.142 ± 0.0044
7,ACCTATAC,0.0268 ± 0.14
8,CTATAAGA,0.0354 ± 0.00038
9,GTCAGGAA,-0.0169 ± 0.068
10,CCACGTCC,-0.0476 ± 0.004
11,AGGACCGC,0.0155 ± 0.085
12,GCAAGGCA,0.0264 ± 0.067
13,ATAGTAAA,0.262 ± 0.012
14,ATCACGTA,0.144 ± 0.055
15,CAGATCTC,-0.176 ± 0.038
16,CAGGCTGG,-0.172 ± 0.05
17,GTAAAACA,0.108 ± 0.0083
18,AAAAGTAT,0.249 ± 0.044
19,GTGGAAAC,0.119 ± 0.033
20,CGAGTACC,-0.134 ± 0.016
21,AGTGTGTG,0.0857 ± 0.065
22,ATCGGCAA,-0.18 ± 0.089
23,ATCAATTC,0.172 ± 0.013
24,ACTTTTGC,0.0617 ± 0.018
25,CGAGTGTC,-0.179 ± 0.053

row,Sequence,PBM 8-mer E-score
1,GTTATAGA,0.21 ± 0.089
2,ACACATGC,0.22 ± 0.019
3,CCGTAGTC,-0.131 ± 0.045
4,ATAATATG,0.169 ± 0.035
5,CTACATTC,0.0325 ± 0.15
6,AAGCTTAG,0.0465 ± 0.086
7,AATTGCCA,0.0456 ± 0.0012
8,ACTTGATA,0.242 ± 0.033
9,ATGCGGAG,0.00298 ± 0.056
10,AACCACGC,-0.0767 ± 0.24
11,TAGGATGA,-0.00288 ± 0.12
12,AAGATTTG,0.0326 ± 0.071
13,AGCACCTG,-0.0212 ± 0.043
14,AGACGGAT,0.0634 ± 0.17
15,AAAGAAAA,0.263 ± 0.074
16,CACGTGGA,0.459 ± 0.037
17,AATAGGTC,-0.0485 ± 0.14
18,CCCGAATA,-0.0449 ± 0.17
19,GATTATTA,0.118 ± 0.064
20,GCCCCTAC,0.00167 ± 0.035
21,CTCCCGAC,-0.0892 ± 0.047
22,CTGTGAAA,0.0471 ± 0.025
23,AAACCCAA,0.265 ± 0.0051
24,CCTACCCC,0.0896 ± 0.026
25,CACACATA,0.12 ± 0.12

row,Sequence,PBM 8-mer E-score
1,AACATGTC,0.12 ± 0.025
2,TAATATAA,0.232 ± 0.018
3,TAATATGA,0.221 ± 0.017
4,ATAGTAAT,0.158 ± 0.027
5,AAATACAT,0.259 ± 0.061
6,TAAATGTA,0.285 ± 0.01
7,CCATAGTA,0.0366 ± 0.064
8,AAAAAACC,0.2 ± 0.036
9,GCGTGCTA,0.138 ± 0.033
10,AGCACGTC,-0.139 ± 0.096
11,AACAAAAA,0.14 ± 0.044
12,AGGAAGTG,-0.0996 ± 0.0079
13,AGTTGCAC,-0.00822 ± 0.011
14,CTGCTGCC,-0.156 ± 0.007
15,AACTTACG,0.0512 ± 0.088
16,ATGTATAA,0.268 ± 0.022
17,ATTATTAG,0.247 ± 0.061
18,AATCGGAT,-0.181 ± 0.015
19,GCTTGCAA,0.0886 ± 0.032
20,CTACGTGA,-0.0185 ± 0.092
21,CAAATACA,0.325 ± 0.037
22,AGCACATC,-0.0692 ± 0.013
23,CATAGCAA,0.209 ± 0.024
24,AACATACG,0.278 ± 0.03
25,CATGCGTA,0.259 ± 0.15

row,Sequence,PBM 8-mer E-score
1,CCGTGCGC,-0.143 ± 0.07
2,CAGATCTG,-0.123 ± 0.089
3,ATCTCCCA,0.0498 ± 0.043
4,ATATAAAA,0.317 ± 0.064
5,TATAGTCA,0.246 ± 0.027
6,ACGTCTGA,-0.0769 ± 0.16
7,GTGACACA,0.0546 ± 0.001
8,AAGGTTAT,-0.0312 ± 0.054
9,AATATGTG,0.28 ± 0.094
10,TCAATCCA,0.105 ± 0.008
11,CATAATTC,-0.00772 ± 0.086
12,ACCACGCG,0.3 ± 0.11
13,ACTAACAC,0.0454 ± 0.029
14,CCGGTCGC,-0.276 ± 0.027
15,ACAATCAA,0.0227 ± 0.021
16,AAATCAAT,0.192 ± 0.01
17,ACGTATCG,-0.00982 ± 0.017
18,AAAAGTAC,0.184 ± 0.042
19,AATCTTTG,0.0923 ± 0.013
20,ACGTGCGC,0.241 ± 0.014
21,CACACGCA,0.0877 ± 0.054
22,CGAAGCTA,-0.176 ± 0.022
23,AAACTGGA,0.098 ± 0.12
24,CTTGAAAA,0.117 ± 0.035
25,ACGTGGTA,0.309 ± 0.021

row,Sequence,PBM 8-mer E-score
1,AAGATATC,0.155 ± 0.027
2,CTGTTTGA,0.143 ± 0.011
3,GAAAAAAC,0.178 ± 0.042
4,ATTGTATA,0.131 ± 0.13
5,AGTATACT,0.258 ± 0.04
6,AAAAACCG,0.0778 ± 0.087
7,ATAGAGCA,-0.146 ± 0.024
8,ATGCCTCG,0.0473 ± 0.0097
9,CAATCACG,0.288 ± 0.039
10,ACAAAAAC,0.178 ± 0.055
11,ATGCATCG,0.0165 ± 0.083
12,ATACCATG,0.0838 ± 0.02
13,AACGTGCC,-0.0196 ± 0.033
14,TGAAGACA,-0.094 ± 0.12
15,TCACGTGA,0.442 ± 0.044
16,AATATTAC,0.281 ± 0.066
17,AATAGTAT,0.24 ± 0.012
18,AAAAGTAA,0.12 ± 0.033
19,AACACGGG,0.0469 ± 0.0099
20,CAAATATA,0.162 ± 0.027
21,CTTTATTC,0.0219 ± 0.12
22,CTCGACGA,-0.142 ± 0.024
23,AACAAATA,0.24 ± 0.0093
24,AAGTTATA,0.156 ± 0.018
25,ATTACTAC,0.2513 ± 0.0025

row,Sequence,PBM 8-mer E-score
1,TAATAACA,0.124 ± 0.0069
2,CATTCGGG,-0.0351 ± 0.075
3,AGGTCCTA,-0.128 ± 0.083
4,GCGATTAA,0.14 ± 0.13
5,GACTCCGA,-0.155 ± 0.046
6,CACAAATA,0.185 ± 0.02
7,TCGATGAA,-0.0576 ± 0.025
8,AAATAAAA,0.252 ± 0.023
9,CGATGCGA,-0.117 ± 0.088
10,CTATAAGC,-0.00153 ± 0.018
11,ATGCGCAT,0.295 ± 0.03
12,CCTAGCCG,-0.253 ± 0.052
13,TCATACGA,0.2 ± 0.064
14,GACATCCC,-0.00641 ± 0.062
15,TCACTCAA,0.0768 ± 0.022
16,ACAACCAT,0.29 ± 0.03
17,GACGTGCC,-0.0314 ± 0.077
18,AGTTATAT,0.244 ± 0.012
19,CCCCCTCG,-0.0378 ± 0.01
20,CTGTCCTC,-0.0695 ± 0.18
21,ATATACAT,0.247 ± 0.032
22,GCGGATAA,-0.0466 ± 0.033
23,CTACTAAG,-0.0701 ± 0.18
24,CGGGAAGA,-0.0577 ± 0.15
25,CTTTTAGC,0.0351 ± 0.039

row,Sequence,PBM 8-mer E-score
1,AGTATTCG,0.0983 ± 0.088
2,GAACCTCC,-0.133 ± 0.0052
3,CATAAATG,-0.0552 ± 0.089
4,GCTGATTA,0.292 ± 0.073
5,TCCACCCA,0.00135 ± 0.18
6,AGTTATAA,0.181 ± 0.096
7,AGCATGTA,0.228 ± 0.034
8,AAAAACCA,0.244 ± 0.0092
9,ACACATAG,-0.0133 ± 0.049
10,ATTAGTTA,0.173 ± 0.015
11,GATGAATC,0.0791 ± 0.018
12,CATAAACA,0.252 ± 0.053
13,ATAGCTGG,-0.243 ± 0.062
14,ATCTACAA,0.126 ± 0.062
15,AGATTGCT,-0.0246 ± 0.009
16,CAATTTGG,0.0732 ± 0.059
17,CACGGGCG,-0.217 ± 0.14
18,CGCCGCTA,-0.204 ± 0.0029
19,CATGGTCA,0.304 ± 0.047
20,ATTAACAG,0.0428 ± 0.24
21,CTAATACA,0.248 ± 0.047
22,ACATAAGA,0.174 ± 0.014
23,ACACGCGA,0.15 ± 0.0033
24,TTAAATAA,0.18 ± 0.063
25,CAACAGAG,-0.088 ± 0.056
